{"source": "PubChem BioAssay (NCI)", "key": {"[1]": {"assay": "NCI Yeast Anticancer Drug Screen. Data for the rad52 strain (AID 147);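 further: 0% = growth of vehicle-treated control cultures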", "conditions": "S. cerevisiae rad52 mutant growth inhibition, hits give high values", "in_short": "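Growth of repair-deficient yeast cells was compared between compound-treated and vehicle-treated cultures to give percent inhibition.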"}, "[2]": {"assay": "NCI Yeast Anticancer Drug Screen. Data for the wt1 strain (AID 149);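 further: 0% = growth of vehicle-treated wt1 cultures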", "conditions": "S. cerevisiae wt1 strain (SPY 50644) growth inhibition, hits give high values", "in_short": "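Compounds are added to wt1 yeast cultures. Growth is then measured. Inhibition is expressed relative to vehicle-treated controls.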"}, "[3]": {"assay": "NCI Yeast Anticancer Drug Screen. Data for the rad50EPP+ strain (AID 151);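 further: 0% = growth of vehicle-treated control cultures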", "conditions": "S. cerevisiae rad50 mutant strain, hits give high values", "in_short": "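Measured: growth inhibition of rad50EPP+ yeast. Reference: vehicle-treated controls. Screen uses strains with defined genetic alterations in DNA damage repair or cell cycle control.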"}, "[4]": {"assay": "NCI Yeast Anticancer Drug Screen. Data for the rad50 strain (AID 155);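 further: 0% = growth of vehicle-only cultures of the same strain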", "conditions": "S. cerevisiae rad50 strain growth inhibition, hits give high values", "in_short": "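Inhibition values express reduced yeast growth in compound-treated cultures relative to vehicle-treated controls.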"}, "[5]": {"assay": "NCI Yeast Anticancer Drug Screen. Data for the mec2-1 strain (AID 157)", "conditions": "S. cerevisiae mec2-1 strain, hits give high values", "in_short": "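Compounds were applied to mec2-1 yeast cells. Their growth was then compared with that of vehicle-treated cultures to give growth inhibition.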"}, "[6]": {"assay": "NCI Yeast Anticancer Drug Screen. Data for the rad14 strain (AID 159);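 further: 0% = growth of vehicle-treated control cultures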", "conditions": "S. cerevisiae rad14 strain growth inhibition, hits give high values", "in_short": "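A mutant yeast strain defective in DNA damage repair is treated with compound; inhibition of its growth is scored against untreated, vehicle-exposed cultures.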"}, "[7]": {"assay": "NCI Yeast Anticancer Drug Screen. Data for the sgs1 mgt1 strain (AID 161);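 further: 0% = growth of cultures given vehicle only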", "conditions": "S. cerevisiae sgs1 mgt1 strain, hits give high values", "in_short": "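Percent growth inhibition was derived by comparing compound-exposed mutant yeast with vehicle-exposed cultures. The strain carries alterations in DNA damage repair.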"}, "[8]": {"assay": "NCI Yeast Anticancer Drug Screen. Data for the CLN2oe strain (AID 163);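 further: 0% = growth of vehicle-only control cultures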", "conditions": "S. cerevisiae CLN2oe strain, hits give high values", "in_short": "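Cells of an engineered yeast line with disturbed cell-cycle regulation are treated with compound. Inhibition of growth is then calculated relative to the vehicle-treated reference.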"}, "[9]": {"assay": "NCI Yeast Anticancer Drug Screen. Data for the cln2 rad14 strain (AID 165);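 further: 0% = growth equal to vehicle treated cultures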", "conditions": "S. cerevisiae cln2 rad14 strain, hits give high values", "in_short": "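Strain: cln2 rad14 yeast, altered in cell cycle control and DNA damage repair. Read-out: growth inhibition vs vehicle.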"}, "[10]": {"assay": "NCI Yeast Anticancer Drug Screen. Data for the bub3 strain (AID 167)", "conditions": "S. cerevisiae bub3 mutant strain, hits give high values", "in_short": "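Steps: expose the mutant yeast strain to compound; grow alongside vehicle-treated cultures; measure growth; express inhibition against the vehicle cultures.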"}, "[11]": {"assay": "NCI Yeast Anticancer Drug Screen. Data for the wt2 strain (AID 169);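 further: 0% = growth of vehicle-treated yeast cultures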", "conditions": "S. cerevisiae wt2 strain growth inhibition, hits give high values", "in_short": "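Growth of compound-treated yeast is measured and expressed as inhibition relative to vehicle-only controls.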"}, "[12]": {"assay": "NCI Yeast Anticancer Drug Screen. Data for the mlh1 strain (AID 171);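 further: 0% = growth of vehicle-treated control cultures of the same strain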", "conditions": "S. cerevisiae mlh1 strain growth inhibition, hits give high values", "in_short": "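Test agents were incubated with yeast bearing a defined DNA damage repair or cell cycle control alteration; values are growth inhibition normalised to vehicle-treated cultures.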"}, "[13]": {"assay": "NCI Yeast Anticancer Drug Screen. Data for the sgs1 strain (AID 173);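 further: 0% = growth of vehicle-only control cultures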", "conditions": "S. cerevisiae sgs1 mutant, hits give high values", "in_short": "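Strain with an altered DNA repair or cell cycle pathway exposed to compound. Growth then measured. Value = inhibition versus vehicle control.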"}, "[14]": {"assay": "NCI Yeast Anticancer Drug Screen. Data for the mlh1 rad18 strain (AID 175)", "conditions": "S. cerevisiae mlh1 rad18 strain growth inhibition, hits give high values", "in_short": "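A repair-deficient yeast strain is exposed to test compound, and growth is scored relative to vehicle-treated controls.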"}, "[15]": {"assay": "NCI Yeast Anticancer Drug Screen. Data for the rad18 strain (AID 177)", "conditions": "S. cerevisiae rad18 mutant growth inhibition, hits give high values", "in_short": "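DNA-repair-defective yeast; compound treatment; growth inhibition scored against vehicle.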"}, "[16]": {"conditions": "at 5.0 µM (retest, dose inferred, filed as 0.5)"}, "[17]": {"conditions": "at 50.0 µM (retest, dose inferred, filed as 5.0)"}}, "note": "This is part of a sample that, as a whole, favours compounds with a hit. Of some 79,000 tested, about 15% had one in any assay. Unmarked numbers belong to inactive results. Calls of active or inactive are those of the source. No stated cut-off is given here; in the data, active means growth inhibition above about 70%; inactive means the rest.", "data": [{"smiles": "COCCCN(Cc1cc(OC)c(OC)c(OC)c1)C(=S)Nc1cccc(Cl)c1", "values": [{"measurement": "growth inhibition", "setting": "[1]; at 1.2 µM", "value": 20, "unit": "%"}, {"measurement": "growth inhibition", "setting": "[1]; at 3.7 µM", "value": 12, "unit": "%"}, {"measurement": "growth inhibition", "setting": "[1]; at 11.0 µM", "value": 7, "unit": "%"}, {"measurement": "growth inhibition", "setting": "[1]; at 33.0 µM", "value": 23, "unit": "%"}, {"measurement": "growth inhibition", "setting": "[1]; at 100.0 µM", "value": 46, "unit": "%"}, {"measurement": "growth inhibition", "setting": "[2]; at 1.2 µM", "value": 15, "unit": "%"}, {"measurement": "growth inhibition", "setting": "[2]; at 3.7 µM", "value": 12, "unit": "%"}, {"measurement": "growth inhibition", "setting": "[2]; at 11.0 µM", "value": 9, "unit": "%"}, {"measurement": "growth inhibition", "setting": "[2]; at 33.0 µM", "value": 15, "unit": "%"}, {"measurement": "growth inhibition", "setting": "[2]; at 100.0 µM", "value": 24, "unit": "%"}, {"measurement": "growth inhibition", "setting": "[3]; at 1.2 µM", "value": -12, "unit": "%"}, {"measurement": "growth inhibition", "setting": "[3]; at 3.7 µM", "value": -21, "unit": "%"}, {"measurement": "growth inhibition", "setting": "[3]; at 11.0 µM", "value": -28, "unit": "%"}, {"measurement": "growth inhibition", "setting": "[3]; at 33.0 µM", "value": -6, "unit": "%"}, {"measurement": "growth inhibition", "setting": "[3]; at 100.0 µM", "value": -9, "unit": "%"}, {"measurement": "growth inhibition", "setting": "[4]; at 1.2 µM", "value": -24, "unit": "%"}, {"measurement": "growth inhibition", "setting": "[4]; at 3.7 µM", "value": -13, "unit": "%"}, {"measurement": "growth inhibition", "setting": "[4]; [16]", "value": 43, "unit": "%"}, {"measurement": "growth inhibition", "setting": "[4]; at 11.0 µM", "value": -14, "unit": "%"}, {"measurement": "growth inhibition", "setting": "[4]; at 33.0 µM", "value": -8, "unit": "%"}, {"measurement": "growth inhibition", "setting": "[4]; [17]", "value": 69, "unit": "%"}, {"measurement": "growth inhibition", "setting": "[4]; at 50.0 µM", "value": 22.7, "unit": "%"}, {"measurement": "growth inhibition", "setting": "[4]; at 100.0 µM", "value": 40, "unit": "%"}, {"measurement": "growth inhibition", "setting": "[5]; at 1.2 µM", "value": -12, "unit": "%"}, {"measurement": "growth inhibition", "setting": "[5]; at 3.7 µM", "value": 4, "unit": "%"}, {"measurement": "growth inhibition", "setting": "[5]; [16]", "value": 51, "unit": "%"}, {"measurement": "growth inhibition", "setting": "[5]; at 11.0 µM", "value": -19, "unit": "%"}, {"measurement": "growth inhibition", "setting": "[5]; at 33.0 µM", "value": -18, "unit": "%"}, {"measurement": "growth inhibition", "setting": "[5]; [17]", "value": 56, "unit": "%"}, {"measurement": "growth inhibition", "setting": "[5]; at 50.0 µM", "value": -9.3, "unit": "%"}, {"measurement": "growth inhibition", "setting": "[5]; at 100.0 µM", "value": 20, "unit": "%"}, {"measurement": "growth inhibition", "setting": "[6]; at 1.2 µM", "value": -28, "unit": "%"}, {"measurement": "growth inhibition", "setting": "[6]; at 3.7 µM", "value": -7, "unit": "%"}, {"measurement": "growth inhibition", "setting": "[6]; at 11.0 µM", "value": -32, "unit": "%"}, {"measurement": "growth inhibition", "setting": "[6]; at 33.0 µM", "value": -32, "unit": "%"}, {"measurement": "growth inhibition", "setting": "[6]; at 100.0 µM", "value": 15, "unit": "%"}, {"measurement": "growth inhibition", "setting": "[7]; [16]", "value": -32, "unit": "%"}, {"measurement": "growth inhibition", "setting": "[7]; [17]", "value": 4, "unit": "%"}, {"measurement": "growth inhibition", "setting": "[7]; at 50.0 µM", "value": 24.4, "unit": "%"}, {"measurement": "growth inhibition", "setting": "[8]; at 1.2 µM", "value": 0, "unit": "%"}, {"measurement": "growth inhibition", "setting": "[8]; at 3.7 µM", "value": -9, "unit": "%"}, {"measurement": "growth inhibition", "setting": "[8]; at 11.0 µM", "value": -30, "unit": "%"}, {"measurement": "growth inhibition", "setting": "[8]; at 33.0 µM", "value": -26, "unit": "%"}, {"measurement": "growth inhibition", "setting": "[8]; at 100.0 µM", "value": 1, "unit": "%"}, {"measurement": "growth inhibition", "setting": "[9]; [16]", "value": 41, "unit": "%"}, {"measurement": "growth inhibition", "setting": "[9]; [17]", "value": 46, "unit": "%"}, {"measurement": "growth inhibition", "setting": "[9]; at 50.0 µM", "value": 17.4, "unit": "%"}, {"measurement": "growth inhibition", "setting": "[10]; at 1.2 µM", "value": -3, "unit": "%"}, {"measurement": "growth inhibition", "setting": "[10]; at 3.7 µM", "value": 0, "unit": "%"}, {"measurement": "growth inhibition", "setting": "[10]; [16]", "value": 5, "unit": "%"}, {"measurement": "growth inhibition", "setting": "[10]; at 11.0 µM", "value": -2, "unit": "%"}, {"measurement": "growth inhibition", "setting": "[10]; at 33.0 µM", "value": 30, "unit": "%"}, {"measurement": "growth inhibition", "setting": "[10]; [17]", "value": "79% (active)"}, {"measurement": "growth inhibition", "setting": "[10]; at 50.0 µM", "value": "72.2% (active)"}, {"measurement": "growth inhibition", "setting": "[10]; at 100.0 µM", "value": "72% (active)"}, {"measurement": "growth inhibition", "setting": "[11]; at 1.2 µM", "value": 5, "unit": "%"}, {"measurement": "growth inhibition", "setting": "[11]; at 3.7 µM", "value": -3, "unit": "%"}, {"measurement": "growth inhibition", "setting": "[11]; at 11.0 µM", "value": -9, "unit": "%"}, {"measurement": "growth inhibition", "setting": "[11]; at 33.0 µM", "value": 14, "unit": "%"}, {"measurement": "growth inhibition", "setting": "[11]; at 100.0 µM", "value": 43, "unit": "%"}, {"measurement": "growth inhibition", "setting": "[12]; at 1.2 µM", "value": 0, "unit": "%"}, {"measurement": "growth inhibition", "setting": "[12]; at 3.7 µM", "value": -19, "unit": "%"}, {"measurement": "growth inhibition", "setting": "[12]; at 11.0 µM", "value": -38, "unit": "%"}, {"measurement": "growth inhibition", "setting": "[12]; at 33.0 µM", "value": -30, "unit": "%"}, {"measurement": "growth inhibition", "setting": "[12]; at 100.0 µM", "value": 31, "unit": "%"}, {"measurement": "growth inhibition", "setting": "[13]; at 1.2 µM", "value": -20, "unit": "%"}, {"measurement": "growth inhibition", "setting": "[13]; at 3.7 µM", "value": -22, "unit": "%"}, {"measurement": "growth inhibition", "setting": "[13]; at 11.0 µM", "value": -21, "unit": "%"}, {"measurement": "growth inhibition", "setting": "[13]; at 33.0 µM", "value": -16, "unit": "%"}, {"measurement": "growth inhibition", "setting": "[13]; at 100.0 µM", "value": 36, "unit": "%"}, {"measurement": "growth inhibition", "setting": "[14]; [16]", "value": 46, "unit": "%"}, {"measurement": "growth inhibition", "setting": "[14]; [17]", "value": 67, "unit": "%"}, {"measurement": "growth inhibition", "setting": "[14]; at 50.0 µM", "value": 19.2, "unit": "%"}, {"measurement": "growth inhibition", "setting": "[15]; at 1.2 µM", "value": -17, "unit": "%"}, {"measurement": "growth inhibition", "setting": "[15]; at 3.7 µM", "value": -25, "unit": "%"}, {"measurement": "growth inhibition", "setting": "[15]; at 11.0 µM", "value": -17, "unit": "%"}, {"measurement": "growth inhibition", "setting": "[15]; at 33.0 µM", "value": -15, "unit": "%"}, {"measurement": "growth inhibition", "setting": "[15]; at 100.0 µM", "value": 27, "unit": "%"}]}]}
